Laboratory results from the supplement of paper PMC11060735.
Where a name gives a salt, the structure may show the parent alone. ± gives the standard deviation of the averaged measurements. In all, about 1,800 compounds were measured (“GFP- (p16Ink4a-) cell count relative to negative-control wells”: median about 0.99, lowest 2% from about 0.5 on). The entries come from a sample that favours the lowest values as a whole.

These compounds were tested on mouse p16Ink4a+/- lung fibroblasts (INKBRITE, bleomycin-injured) (assay: GFP- (p16Ink4a-) cell count relative to negative-control wells (fold of vehicle); higher = more p16Ink4a- cells surviving). Conditions: 1 µM; 3 days.
Work on `CCOc1ccccc1-n1c(C(C)N2CCN(C(=O)COc3ccc(Cl)cc3)CC2)nc2ccccc2c1=O` (stereo not given) [Erastin] yielded a GFP- of 0.31.
In the case of `Cc1ccc(-n2nccn2)c(C(=O)N2CCN(c3nc4cc(Cl)ccc4o3)CC[C@H]2C)c1` [Suvorexant], the GFP- is reported as 1.13.
Work on `CC[C@@H]1[C@@H](C)O[C@@](O)([C@@H](C)[C@H](O)[C@H](C)[C@H]2OC(=O)/C=C/C=C/[C@H](C)[C@H]([C@@H](C)[C@@H](O)[C@H](C)[C@@]3(O)C[C@@H](O[C@H]4C[C@H](O)[C@H](O)[C@H](C)O4)[C@H](CC)[C@@H](C)O3)OC(=O)/C=C/C=C/[C@H]2C)C[C@H]1O[C@H]1C[C@H](O)[C@H](O)[C@H](C)O1` [Elaiophylin] yielded a GFP- of 0.414.
`CN(C)[C@@H]1C(=O)C(C(N)=O)=C(O)[C@@]2(O)C(O)=C3C(=O)c4c(O)cccc4[C@@](C)(O)[C@H]3C[C@@H]12` [Tetracycline] was tested, and the GFP- was 1.07.
Work on `C/C(=C\c1csc(C)n1)[C@@H]1C[C@@H]2O[C@@H]2CCC[C@H](C)[C@H](O)[C@@H](C)C(=O)C(C)(C)[C@@H](O)CC(=O)O1` [Epothilone A] yielded a GFP- of 0.423.
`C=C1C[C@@H]2[C@H](CC[C@]3(C)C(=O)CC[C@@H]23)[C@@]2(C)C=CC(=O)C=C12` [Exemestane] was tested, and the GFP- was 1.13.
For `CO[C@H]1CCC(O[C@H]2C[C@H]([C@]3(C)CC[C@]4(C[C@H](O)[C@@H](C)[C@@H]([C@@H](C)/C=C(\C)C(=O)[C@H](C)C[C@H](C)C(=O)O)O4)O3)O[C@]3(O[C@@H]([C@H]4O[C@@](O)(CO)[C@H](C)C[C@@H]4C)C[C@@H]3C)[C@@H]2C)O[C@@H]1C` (stereo not given in full) [Nanchangmycin], the GFP- was 0.412.
With `CCc1c(C(=O)C(N)=O)c2c(OCC(=O)O)cccc2n1Cc1ccccc1` [Varespladib] the GFP- was 1.27.
With `CCN(CC)C(=O)c1ccc(C2=CC3(CCNCC3)Oc3cccc(O)c32)cc1` the GFP- was 0.95.
`Cc1sc2c(c1C)C(c1ccc(Cl)cc1)=N[C@@H](CC(=O)Nc1ccc(O)cc1)c1nnc(C)n1-2` showed a GFP- of 0.844 ± 0.048.
`CNCC(=O)c1ccc(O)c(O)c1` [Adrenolone Hydrochloride] gave a GFP- of 1.05.
For `CN1[C@@H]2CC[C@H]1C[C@@H](OC(=O)C(CO)c1ccccc1)C2` (stereo not given in full) [Atropine], the GFP- was 0.843.
Compound `CC(=O)Nc1ccc(OC[C@](C)(O)C(=O)Nc2ccc([N+](=O)[O-])c(C(F)(F)F)c2)cc1` [Andarine] has a GFP- of 1.
Work on `CCNC(=O)C[C@@H]1N=C(c2ccc(Cl)cc2)c2cc(OC)ccc2-n2c(C)nnc21` yielded a GFP- of 1.04 ± 0.19.
Compound `CC(C)[C@]12O[C@H]1[C@@H]1O[C@]13[C@]1(O[C@H]1C[C@H]1C4=C(CC[C@@]13C)C(=O)OC4)[C@@H]2O` [Triptolide] has a GFP- of 0.366.
`O=[N+]([O-])/C=C/c1ccc2c(c1)OCO2` was tested, and the GFP- was 1.03.
`C[C@H]1CCC/C=C/[C@@H]2C[C@H](O)C[C@H]2[C@H](O)/C=C/C(=O)O1` [Brefeldin A] showed a GFP- of 0.4.
`Oc1nc2ccc(Cl)cc2c(N[C@@H]2CN3CCC2CC3)c1-c1nc2ccccc2[nH]1` gave a GFP- of 0.944.
With `CC(C)NCC(O)c1ccccc1Cl` (stereo not given) [Clorprenaline] the GFP- was 1.02.
Compound `O=C(O)CNC(=O)c1c(O)c2ccccc2n(Cc2ccccc2)c1=O` has a GFP- of 1.07 ± 0.046.
Work on `CCOC(=O)c1cncn1C(C)c1ccccc1` (stereo not given) [Etomidate] yielded a GFP- of 1.09.
`C[C@H]1CNCCc2ccc(Cl)cc21` [Lorcaserin] was tested, and the GFP- was 1.02.
`C[C@@H]1[C@H](O)[C@@H](C)/C=C/C=C/CC/C=C/C=C/C=C/C=C/[C@H](O[C@H]2O[C@@H](C)[C@H](O)[C@@H](N)[C@H]2O)C[C@@H]2O[C@](O)(C[C@@H](O)[C@H](O)CC[C@@H](O)C[C@@H](O)C[C@@H](O)CC(=O)O[C@H]1C)C[C@H](O)[C@H]2C(=O)O` [Nystatin (Fungicidin)] showed a GFP- of 0.951.
`C[C@@H]1CC[C@@]2(OC1)O[C@H]1C[C@H]3[C@@H]4CC=C5C[C@@H](O[C@@H]6O[C@H](CO)[C@@H](O[C@@H]7O[C@@H](C)[C@H](O)[C@@H](O)[C@H]7O)[C@H](O)[C@H]6O[C@@H]6O[C@@H](C)[C@H](O)[C@@H](O)[C@H]6O)CC[C@]5(C)[C@H]4CC[C@]3(C)[C@H]1[C@@H]2C` [Dioscin] showed a GFP- of 1.03.
With `CN1C(=O)CCS(=O)(=O)C1c1ccc(Cl)cc1` (stereo not given) [Chlomezanone, Chlormezanone] the GFP- was 1.03.
`C/C(=C\c1csc(C)n1)[C@@H]1C[C@@H]2O[C@]2(C)CCC[C@H](C)[C@H](O)[C@@H](C)C(=O)C(C)(C)[C@@H](O)CC(=O)O1` [Epothilone B, Patupilone] gave a GFP- of 1.03.
Compound `C1=C2CCCN[C@H]2[C@@H]2C[C@H]1[C@H]1CCCCN1C2` [Aloperine] has a GFP- of 0.98.
Work on `CCCN1CCO[C@H]2c3cc(O)ccc3OC[C@@H]21` yielded a GFP- of 1.04.
In the case of `COc1ccc(C(=O)N2CCCC2=O)cc1` [Aniracetam], the GFP- is reported as 0.968.
`C/C=C(\C)C(=O)N[C@@H](c1ccccc1)[C@@H](O)C(=O)O[C@H]1C[C@@]2(O)[C@@H](OC(=O)c3ccccc3)[C@@H]3[C@]4(OC(C)=O)CO[C@@H]4C[C@H](O)[C@@]3(C)C(=O)[C@H](OC(C)=O)C(=C1C)C2(C)C` [Cephalomannine] was tested, and the GFP- was 0.683.
